# Laboratory results taken from PubChem BioAssay (NCATS).
# Results filed as inconclusive are left out. A number with no mark means an inactive call. Active and inactive are the calls of the source. The call rests on the fitted dose curve; in most records, active means well fitted inhibition curve with a large enough effect; inconclusive means small, poorly fitted or top-dose-only effect; inactive means flat fitted curve, though single readings scatter.
# Key:
# Test in all cases: Cytotoxic Profiling of Annotated Libraries Using Quantitative High-Throughput Screening (AID 1296008); further: nearly all actives have a fitted effect of over 60% in size
# Conditions in all cases: Five cell lines viability, CellTiter-Glo ATP luminescence, 48-72 h; max response: active compounds read low
# CRL-7250 = normal cell line; tested on: CRL-7250
# Outline: (§1)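 Cells exposed to compounds for 48 or 72 hr at 37 degrees Celsius. Viability read as ATP-coupled luminescence with CellTiter-Glo after 10 min at room temperature.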
# HEK293 = tested on: HEK293
# Outline: as §1
# HaCat = tested on: HaCat
# Outline: as §1
# KB-3-1 = tested on: KB-3-1
# Outline: as §1
# On the % scale 0 is the no-effect control and ±100 the full control effect; potency means the concentration at half of the fitted maximal effect.
compound,measurement,setting,value
CC[C@]1(O)CC2CN(CCc3c([nH]c4ccccc34)[C@@](C(=O)OC)(c3cc4c(cc3OC)N(C=O)[C@H]3[C@@](O)(C(=O)OC)[C@H](OC(C)=O)[C@]5(CC)C=CCN6CC[C@]43[C@@H]65)C2)C1 (stereo partly specified),Potency,CRL-7250,64 nM (active)
same,Potency,HEK293,32.1 nM (active)
same,max response,HaCat,3.94%
same,Potency,KB-3-1,8.1 nM (active)
C[C@H](C/C=C/C(C)(C)O)[C@H]1CC[C@@]2(C)[C@@H]3[C@@H](O[C@@H]4O[C@H](CO)[C@@H](O)[C@H](O)[C@H]4O)C=C4C(CC[C@H](O)C4(C)C)[C@]3(C=O)CC[C@]12C (stereo partly specified),max response,CRL-7250,-2.26%
same,max response,HEK293,-5.89%
same,max response,HaCat,-5.49%
same,max response,KB-3-1,8.11%
COc1c2c(c(C)c3c1C(=O)OC3)OC1(C)CC(O)C(C(C)(C)O)C(C)(CCC(=O)O)C1C2 (stereo unspecified),outcome,CRL-7250,inactive
same,max response,HEK293,-5.2%
same,max response,HaCat,-1.29%
same,outcome,KB-3-1,inactive
CC1=C(C)C(=O)OC(C(C)C2CCC3C4CC=C5CC(OC6OC(COC7OC(CO)C(O)C(O)C7O)C(O)C(O)C6O)CC(O)C5(C)C4CCC23C)C1 (stereo unspecified),max response,CRL-7250,-1.46%
same,max response,HEK293,-1.67%
same,max response,HaCat,-17.7%
same,max response,KB-3-1,8.05%
